Shown are actives, neighbours in structure and some others; about 1.8% of the full set was active somewhere.
AGP1 TOR yeast = modulators of TOR pathway AGP1-GFP in S. cerevisiae. GFP response vs DMSO, % at 10 µM. 0.02% of 320,000 active. AID 2066. S. cerevisiae AGP1-GFP multiplex flow cytometry, 3 h; GFP as percent of DMSO wells;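 active means GFP response relative to DMSO above a set limit, near screen average plus 3 SD, cut at about 150% in these data; inconclusive means fewer than 70 cells counted for the yeast strain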;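 further: median GFP channel fluorescence of the gated AGP1 strain per well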
MEP2 TOR yeast = yeast TOR pathway MEP2-GFP modulation; GFP response vs DMSO, % at 10 µM; S. cerevisiae MEP2-GFP strain, flow cytometry GFP, 3 h; 100% = DMSO control level; 0.51% of 330,000 active;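 active means GFP response versus DMSO above a set limit, roughly screen mean plus 3 SD, cut at about 180% in these data; inconclusive means fewer than 70 cells counted for a yeast strain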;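 further: median GFP fluorescence of the barcode-gated MEP2-GFP cells per well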
RPL19A-GFP yeast = yeast TOR pathway RPL19A-GFP modulation; S. cerevisiae RPL19A-GFP strain, flow cytometry, 3 h; stronger effect = lower value; percent response vs DMSO, % at 10 µM; 0.3% of 330,000 active; AID 2025;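 active means percent response vs DMSO below 50%; inconclusive means fewer than 70 events counted for the yeast strain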;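 further: median channel GFP fluorescence of the barcoded RPL19A-GFP strain; lower means less RPL19A-GFP as with rapamycin TOR inhibition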
CIT2-GFP yeast = alters CIT2-GFP fluorescence in TOR pathway yeast screen. GFP response vs DMSO, % at 10 µM. 0.065% of 320,000 active. S. cerevisiae CIT2-GFP strain, flow cytometry, 3 h; 100 means same as DMSO wells;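 active means GFP response relative to DMSO above a set limit, near the screen mean plus 3 SD, cut at about 150% in these data; inconclusive means Fewer than 70 cells measured for a yeast strain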;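 further: ratio of well median GFP fluorescence to mean of DMSO wells on the plate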
Myeloid diff MLP = promotes myeloid progenitor differentiation; ER-HoxA9 myeloid progenitors, lysozyme-GFP differentiation, flow cytometry; calls only at 10 µM; 1% of 360,000 active; AID 624256;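 active means normalized GFP-positive differentiation at or above the plate's own cutoff, the solvent-only control mean plus 3 SD; inconclusive means no clear call, values can overlap the other calls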;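 further: cells exposed to compound for four days before flow analysis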
LAP4 TOR yeast = alters LAP4-GFP fluorescence in TOR pathway yeast screen. 0.34% of 320,000 active. S. cerevisiae LAP4-GFP multiplex, flow cytometry GFP, 3 h; median GFP as percent of DMSO wells. GFP response vs DMSO, % at 10 µM;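 active means GFP response vs DMSO above a set limit, about the screen mean plus 3 SD, cut at about 150% in these data; inconclusive means under 70 cell events counted for the yeast strain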
LAP4 cherry2 = yeast LAP4-GFP modulation, second cherry pick; 20% of 590 active; AID 2621; S. cerevisiae LAP4-GFP strain, flow cytometry GFP, 3 h; GFP response vs DMSO, % at 10 µM; shares compounds with LAP4 TOR yeast;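 active means GFP signal as percent of the solvent control above about 150%, meaning raised reporter expression, limit read from the data; inconclusive means fewer than 70 cells counted in the well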
MEP2 cherry2 = second confirmation of modulators of TOR reporter MEP2-GFP in yeast; shares compounds with LAP4 TOR yeast; GFP response vs DMSO, % at 10 µM; AID 2622; S. cerevisiae MEP2-GFP strain, flow cytometry GFP, 3 h; 10% of 590 active;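 active means GFP signal above 150% of the solvent control wells, that is a rise of more than half; inconclusive means fewer than 70 yeast cells counted in the well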;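 further: median channel GFP fluorescence of all gated yeast cells per well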
RPL19A GFP CP2 = reconfirmed modulator of RPL19A-GFP TOR reporter in yeast. shares compounds with LAP4 TOR yeast. S. cerevisiae RPL19A-GFP strain, flow cytometry GFP, 3 h; stronger effect = lower value; 100% means same as DMSO wells. GFP response vs DMSO, % at 10 µM. 3% of 590 active. AID 2623;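 active means under 65% GFP response relative to DMSO; inconclusive means yeast strain with under 70 measured events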;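 further: median GFP channel fluorescence per well over the all cells gate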
CIT2-GFP pick2 = yeast CIT2-GFP TOR reporter modulation, second cherry pick | shares compounds with LAP4 TOR yeast | S. cerevisiae CIT2-GFP strain, flow cytometry GFP, 3 h; DMSO control wells read 100% | GFP response vs DMSO, % at 10 µM | 8% of 590 active | AID 2624;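 active means GFP response vs DMSO above about 150%, limit read from the data; inconclusive means fewer than 70 events counted for a yeast strain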;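 further: median green fluorescence per well over all gated yeast cells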
AGP1-GFP pick2 = reconfirmed modulator of AGP1-GFP TOR reporter in yeast; AID 2643; percent response vs DMSO, % at 10 µM; shares compounds with LAP4 TOR yeast; S. cerevisiae AGP1-GFP strain, flow cytometry GFP, 3 h; 590 tested, under 10 active;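 active means over 150 percent of DMSO response; inconclusive means yeast strain measured with under 70 events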;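 further: median GFP channel fluorescence over all cells without mother daughter split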
s288c autofluor = yeast s288c autofluorescence artifact, counter-screen | S. cerevisiae s288c, 520 nm autofluorescence, flow cytometry, 3 h; stronger effect = higher value; zero means same as solvent-only cells | fluorescence change (kMESF span) at 33 µM | AID 2757 | 610 tested, under 10 active | shares compounds with LAP4 TOR yeast;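 active means fluorescence span over the dose series, or activity score, above about 33, limit read from the data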
s288c autofl DR = counter-screen for autofluorescence of TOR hits in yeast s288c. shares compounds with LAP4 TOR yeast. S. cerevisiae s288c parental, compound autofluorescence, flow cytometry, 3 h. fluorescence change (span) at 33 µM. 110 tested, under 10 active;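 active means fluorescence change span, or the activity score built from it, above 25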
TORC1 bypass = compounds blocking wildtype yeast growth but not TORC1 bypass cells; shares compounds with LAP4 TOR yeast; S. cerevisiae BY4741 spot growth rating, 48-72 h; stronger effect = lower value; 120 tested, under 10 active; growth rating (0-3) at 30 µM;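 active means growth rating at most 1 for wild type yeast while the TORC1 bypass strain still grows fully, rated 3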
Hits are given with their value; [ ] = another dose, or the depositor's remark.

Results for O=C(Nc1nc(-c2ccccn2)cs1)c1cc2ccccc2o1 ?
AGP1 TOR yeast: inactive; MEP2 TOR yeast: inactive; RPL19A-GFP yeast: inactive; CIT2-GFP yeast: inactive; Myeloid diff MLP: inactive; LAP4 TOR yeast: 155.3; s288c autofluor: inactive; s288c autofl DR: inactive; TORC1 bypass: inactive

Results for O=[N+]([O-])c1cnc(Sc2ccncn2)s1 ?
AGP1 TOR yeast: inactive; MEP2 TOR yeast: inactive; RPL19A-GFP yeast: inactive; CIT2-GFP yeast: inactive; Myeloid diff MLP: inconclusive; LAP4 TOR yeast: 262.0; s288c autofluor: inactive

Results for COc1ccc(C(=O)c2ccccc2)c(OCC(=O)NC2CC2)c1 ?
AGP1 TOR yeast: inactive; MEP2 TOR yeast: inactive; RPL19A-GFP yeast: inactive; CIT2-GFP yeast: inactive; Myeloid diff MLP: inactive; LAP4 TOR yeast: inactive; LAP4 cherry2: inactive; MEP2 cherry2: inactive; RPL19A GFP CP2: inactive; CIT2-GFP pick2: inactive; AGP1-GFP pick2: inactive

How did CC1(C(=O)NC(=S)NNC(=O)c2ccncc2)CCCCC1 do in these assays?
AGP1 TOR yeast: 155.8[may fluoresce green]; MEP2 TOR yeast: 543.5[may fluoresce green]; RPL19A-GFP yeast: inactive; CIT2-GFP yeast: 227.2[may fluoresce green]; Myeloid diff MLP: inactive; LAP4 TOR yeast: 160.4[may fluoresce green]; LAP4 cherry2: inactive; MEP2 cherry2: inactive; RPL19A GFP CP2: inactive; CIT2-GFP pick2: inactive; AGP1-GFP pick2: inactive; s288c autofluor: inactive

How did O=C(NCc1ccc(Cl)cc1)C1CCC(CNc2c(N3CCOCC3)c(=O)c2=O)CC1 (stereo unspecified) do in these assays?
AGP1 TOR yeast: inactive; MEP2 TOR yeast: inactive; RPL19A-GFP yeast: inactive; CIT2-GFP yeast: inactive; Myeloid diff MLP: inactive; LAP4 TOR yeast: inactive

Results for ON=C1c2ccccc2-c2ccccc21 ?
AGP1 TOR yeast: inactive; MEP2 TOR yeast: inactive; RPL19A-GFP yeast: inactive; CIT2-GFP yeast: inactive; Myeloid diff MLP: inactive; LAP4 TOR yeast: inactive

Results for CC(C)(C)NCCC(O)c1cc(C(F)(F)F)nc2c(C(F)(F)F)cccc12 (stereo unspecified) ?
Myeloid diff MLP: inactive

How did O=C(c1ccc(C(=O)N2CCCc3ccccc32)s1)N1CCCc2ccccc21 do in these assays?
AGP1 TOR yeast: inactive; MEP2 TOR yeast: inactive; RPL19A-GFP yeast: inactive; CIT2-GFP yeast: inactive; Myeloid diff MLP: inactive; LAP4 TOR yeast: 170.7; LAP4 cherry2: inactive; MEP2 cherry2: 164.2; RPL19A GFP CP2: inactive; CIT2-GFP pick2: inactive; AGP1-GFP pick2: inactive; s288c autofluor: inactive; s288c autofl DR: inactive; TORC1 bypass: inactive

What do the screens show for `Cc1ccc2c(CN3CCCCC3)cc(=O)oc2c1C`?
AGP1 TOR yeast: inactive; MEP2 TOR yeast: inactive; RPL19A-GFP yeast: inactive; CIT2-GFP yeast: inactive; Myeloid diff MLP: inactive; LAP4 TOR yeast: inactive

Results for COc1ccc(-c2nn(-c3ccccc3)cc2/C=C2/SC(=S)N(Cc3ccco3)C2=O)c(C)c1 ?
AGP1 TOR yeast: inactive; MEP2 TOR yeast: inactive; RPL19A-GFP yeast: inactive; CIT2-GFP yeast: inactive; Myeloid diff MLP: inactive; LAP4 TOR yeast: inactive

How did O=[N+]([O-])c1cccc(N/N=C/c2cc([N+](=O)[O-])ccc2O)c1 do in these assays?
AGP1 TOR yeast: inactive; MEP2 TOR yeast: inactive; RPL19A-GFP yeast: inactive; CIT2-GFP yeast: inactive; Myeloid diff MLP: inactive; LAP4 TOR yeast: inactive

What do the screens show for `Cc1cc(O)c(C(=O)/C=C/c2ccc(Cl)cc2)c(=O)o1`?
AGP1 TOR yeast: inactive; MEP2 TOR yeast: inactive; RPL19A-GFP yeast: inactive; CIT2-GFP yeast: inactive; Myeloid diff MLP: inactive; LAP4 TOR yeast: 161.4; s288c autofluor: inactive

What do the screens show for `O=C1CS(=O)(=O)N(Cc2cccc(F)c2)c2ccc(Br)cc21`?
AGP1 TOR yeast: inactive; MEP2 TOR yeast: inactive; RPL19A-GFP yeast: inactive; CIT2-GFP yeast: inactive; Myeloid diff MLP: inactive; LAP4 TOR yeast: inactive

Results for O=[N+]([O-])c1ccc(O)c(/C=N/Nc2ccccn2)c1 ?
AGP1 TOR yeast: inactive; MEP2 TOR yeast: inactive; RPL19A-GFP yeast: inactive; CIT2-GFP yeast: inactive; Myeloid diff MLP: inconclusive; LAP4 TOR yeast: 237; LAP4 cherry2: 284; MEP2 cherry2: 180; RPL19A GFP CP2: inactive; CIT2-GFP pick2: inactive; AGP1-GFP pick2: inactive; s288c autofluor: inactive

How did O=C(NC(=S)NNC(=O)c1ccc(Cl)cc1Cl)c1cccnc1 do in these assays?
AGP1 TOR yeast: inactive; MEP2 TOR yeast: 184; RPL19A-GFP yeast: inactive; CIT2-GFP yeast: inactive; Myeloid diff MLP: inactive; LAP4 TOR yeast: inactive; s288c autofluor: inactive

What do the screens show for `C=CCNC(=O)CC1C(=O)NCCN1Cc1ccc(-c2ccccc2)cc1` (stereo unspecified)?
AGP1 TOR yeast: inactive; MEP2 TOR yeast: inactive; RPL19A-GFP yeast: inactive; CIT2-GFP yeast: inactive; Myeloid diff MLP: inactive; LAP4 TOR yeast: inactive

What do the screens show for `COc1cccc(C(=O)Nc2nnc(-c3ccc(Cl)cc3)o2)c1`?
AGP1 TOR yeast: inactive; MEP2 TOR yeast: inactive; RPL19A-GFP yeast: inactive; CIT2-GFP yeast: inactive; Myeloid diff MLP: inactive; LAP4 TOR yeast: 155; LAP4 cherry2: 209; MEP2 cherry2: inactive; RPL19A GFP CP2: inactive; CIT2-GFP pick2: inactive; AGP1-GFP pick2: inactive; s288c autofluor: inactive

Results for CCN1/C(=C/C=C/c2sc3ccccc3[n+]2CC)Sc2ccccc21 ?
AGP1 TOR yeast: inactive; MEP2 TOR yeast: inactive; RPL19A-GFP yeast: inactive; CIT2-GFP yeast: inactive; Myeloid diff MLP: inactive; LAP4 TOR yeast: 160.1; LAP4 cherry2: 200.4; MEP2 cherry2: inactive; RPL19A GFP CP2: inactive; CIT2-GFP pick2: inactive; AGP1-GFP pick2: inactive; s288c autofluor: inactive

High-throughput results: PubChem, NMMLSC
